Screening results (PubChem)
TIM10 inh: growth inhibitors of isogenic TIM10 control yeast, primary screen, counter-screen for tim10-1 yeast inhibitor project, luminescence, uHTS; hit rate 1.4% among 330,000; S. cerevisiae TIM10 strain growth, BacTiter-Glo luminescence, 24 h; AID 463195, 2010; inhibition, % at 10 µM;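 active = inhibition of 40% or more at the single tested concentration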;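 note: wild-type TIM10 isogenic control strain grown at permissive 25 °C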
tim10-1 inh: growth inhibitors of tim10-1 mutant yeast, primary screen, luminescence, uHTS; S. cerevisiae tim10-1 ts strain growth, BacTiter-Glo, 24 h; inhibition, % at 20 µM; hit rate 2.2% among 330,000;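 active = inhibition of at least 40%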;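 note: mutant grown at 25 °C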
tim23-1 inh: growth inhibitors of tim23-1 mutant yeast, primary screen, luminescence, uHTS. inhibition, % at 20 µM. hit rate 1.3% among 330,000. S. cerevisiae tim23-1 growth, BacTiter-Glo luminescence, 24 h;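 active = growth inhibition of the mutant yeast at or above 50%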;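 note: temperature-sensitive mutant grown at 25 °C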
NLRP3 yeast inh: NALP3 inflammasome inhibitors in reconstituted yeast, primary screen, luminescence, uHTS; hit rate 0.39% among 330,000; inhibition, % at 10 µM; Yeast reconstituted NLRP3/ASC/caspase-1, beta-gal luminescence, 24 h;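 active = inhibition of 50% or more; inactive = inhibition below 50%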
NALP1 yeast inh: NALP1 inflammasome inhibitors in reconstituted yeast, colorimetric, S. cerevisiae, triplicate retest; S. cerevisiae NALP1/ASC/caspase-1 growth, X-gal OD620, 72 h; inhibition, % at 10 µM; hit rate 0.61% among 280,000; AID 2071, 2009; in the data active = inhibition mostly above about 24%, no sharp cut-off; inactive = mostly below about 32%
NALP3 confirm: NALP3 inhibitors retested in yeast, confirmation, luminescence, single concentration; shares compounds with NLRP3 yeast inh; yeast expressing human NALP3; inhibition, % at 10 µM; hit rate 81% among 1,300; AID 435006, 2010; in the data active = inhibition above about 48%
Casp1 ASC ctr: CASP1-PYCARD signaling inhibition in yeast, confirmatory test, counterassay for NLRP3 inhibitor program, one-dose; shares compounds with NLRP3 yeast inh; yeast expressing Caspase-1-ASC, luminescence counter screen; inhibition, % at 10 µM; hit rate 66% among 1,000; AID 488784, 2010
NALP3 retest: NALP3 inhibitors in yeast, repeat test, confirmation, luminescence, single concentration, retest; shares compounds with NLRP3 yeast inh; yeast expressing human NALP3, luminescence read-out; inhibition, % at 10 µM; hit rate 53% among 1,000
tim10-1 confirm: growth inhibitors of tim10-1 mutant yeast, confirmation, single concentration, luminescence, S. cerevisiae | shares compounds with tim10-1 inh | S. cerevisiae tim10-1 ts strain growth, BacTiter-Glo, 24 h | inhibition, % at 20 µM | hit rate 56% among 7,400;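 active = inhibition of yeast growth at or above a set limit in either of two repeat tests at 20 µM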;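 note: tim10-1 mutant grown at permissive 25 °C to find synthetic lethal compounds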
TIM10 conf: growth inhibitors of wild-type TIM10 yeast, confirmation, counter-screen for tim10-1 synthetic lethality project, single concentration, luminescence, S. cerevisiae | hit rate 63% among 4,600 | inhibition, % at 10 µM | shares compounds with TIM10 inh | S. cerevisiae tim10 strain growth, BacTiter-Glo luminescence, 24 h;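 active = inhibition of yeast growth at or above a set limit in either of two replicates at 10 µM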; note: this counterscreen used the strain with wild-type TIM10
tim23-1 confirm: tim23-1 mutant yeast growth inhibitors, confirmation, luminescence, single concentration; shares compounds with tim23-1 inh; S. cerevisiae tim23-1 growth, BacTiter-Glo luminescence, 24 h; inhibition, % at 20 µM; hit rate 83% among 4,400;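 active = inhibition above about 39% in either of two replicate wells at 20 µM, limit read from the data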;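 note: temperature-sensitive tim23-1 mutant grown at 25 °C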
Of the large screens only hits and unclear results are named; the others gave an inactive call (follow-up assays come after a bar, where shown). A selection: hits, their analogues and other compounds. The true share with any hit is near 4.1%. Cut-off read from the data, not from the text of the source, unless noted: active = inhibition above about 50%; inactive = the rest.

O=C(O)CCc1nn2c3ccccc3n(CC(=O)c3cccs3)c2nc1=O	none
CCc1c(O)nc(SCc2ccccc2)n(C(C)CC)c1=O (stereo not given)	tim10-1 inh 41, tim23-1 inh 52 | tim10-1 confirm 45 | tim23-1 confirm 48
O=C(NC(=S)Nc1cnc2ccccc2c1)c1ccccc1	TIM10 inh 51, tim23-1 inh 53, NLRP3 yeast inh 73 | NALP3 confirm 64 | Casp1 ASC ctr 65 | NALP3 retest 59 | TIM10 conf 54 | tim23-1 confirm 69
CC(=O)C1=C(C)Nc2ncnn2C1c1ccccc1 (stereo not given)	none
CCCn1c(N)c(N(CCOC)C(=O)/C=C/c2cccc(Cl)c2)c(=O)[nH]c1=O	none
Cc1ccc2[nH]c3ccccc3c(=O)c2c1	tim23-1 inh 59, NLRP3 yeast inh 53 | NALP3 confirm 61 | Casp1 ASC ctr 61 | NALP3 retest 56 | tim23-1 confirm 50
CSc1ccc(OCC(=O)Nc2ccc(N3CCOCC3)c(Cl)c2)cc1	none
Fc1cccc(NC(=S)NCCc2ccccc2)c1	none
O=C(Nc1cccc(Cl)c1)c1ccccc1	TIM10 inh 58, tim23-1 inh 62, NLRP3 yeast inh 83 (no result: NALP1 yeast inh) | NALP3 confirm 93 | Casp1 ASC ctr 91 | NALP3 retest 83 | TIM10 conf 57 | tim23-1 confirm 76
O=C1Nc2cccnc2N(C(=O)CCl)c2ccccc21	none
O=Nc1c(-c2c(O)[nH]c3cc(Br)ccc23)[nH]c2ccccc12	tim23-1 inh 50.6, NLRP3 yeast inh 66.7 | NALP3 confirm 71.2 | Casp1 ASC ctr 55.8 | NALP3 retest 64.2 | tim23-1 confirm 56.9
Cc1ccc(/C=N/NC(=O)c2nnn(-c3nonc3N)c2C(C)C)s1	none
COc1cccc(NC(=O)c2ccccc2)c1	tim23-1 inh 57, NLRP3 yeast inh 53 (no result: NALP1 yeast inh) | NALP3 confirm 72 | Casp1 ASC ctr inactive | NALP3 retest 54 | tim23-1 confirm 64
CCCCCCCCn1c(=O)c(C(=O)OC)c(N)c2ccccc21	tim23-1 inh 64.2, NLRP3 yeast inh 59.9 | NALP3 confirm inactive | tim23-1 confirm 44.0
Cc1nc([N+](=O)[O-])c(C(=O)OCc2ccccc2C#N)n1C	none
Cc1noc(C)c1NC(=O)Nc1ccc2c(c1)C(=O)N([C@H](C)CO)C[C@H](C)[C@@H](CN(C)C(=O)NC1CCCCC1)O2	none (no result: NALP1 yeast inh)
O=C(NC(=S)Nc1ccccc1F)C1CCCCC1	tim10-1 inh 40, tim23-1 inh 54, NLRP3 yeast inh 52 | NALP3 confirm 72 | Casp1 ASC ctr 72 | NALP3 retest 63 | tim10-1 confirm inactive | tim23-1 confirm 48
COC(=O)c1ccccc1NC1=C/C(=N\S(=O)(=O)c2ccc(C(=O)O)cc2)c2ccccc2C1=O	TIM10 inh 53, tim10-1 inh 54, tim23-1 inh 71, NLRP3 yeast inh 51 | NALP3 confirm 64 | Casp1 ASC ctr 84 | NALP3 retest 77 | tim10-1 confirm 77 | TIM10 conf 65 | tim23-1 confirm 89
COc1cc(C(=O)n2nc(C)cc2C)ccc1O	none
Cn1nnc(NC(=S)NC(=O)c2cccc3ccccc23)n1	tim10-1 inh 53, tim23-1 inh 57, NLRP3 yeast inh 56 | NALP3 confirm 64 | Casp1 ASC ctr 71 | NALP3 retest 55 | tim10-1 confirm inactive | tim23-1 confirm inactive
COCCN(CC(=O)Nc1cccc(C)c1C)C(=O)c1oc2ccccc2c1C	none (no result: NALP1 yeast inh)
Cc1cc2c(cc1C)CSC(c1ccccc1O)SC2	tim10-1 inh 61.6, NLRP3 yeast inh 58.7 | NALP3 confirm 63.5 | Casp1 ASC ctr 63.0 | NALP3 retest 55.0 | tim10-1 confirm 35.2
Oc1cccc(NC(=S)Nc2ccc(SC(F)F)cc2)c1	none
Clc1ccc2[nH]c(-c3ccccc3)cc2c1	tim10-1 inh 49.9, tim23-1 inh 61.4 | tim10-1 confirm 45.0 | tim23-1 confirm 73.2
CC(CCc1ccccc1)NC(=O)CNC(=S)N(Cc1cccs1)C1CCCC1 (stereo not given)	none (no result: TIM10 inh, tim10-1 inh, tim23-1 inh, NLRP3 yeast inh)
CN(CC(=O)Nc1cccc(F)c1)C(=O)c1ccccc1OCC(=O)Nc1cccc(C(F)(F)F)c1	none (no result: NALP1 yeast inh)
O=C(c1cc(COc2ccc(F)cc2Cl)on1)N1CCCCCCC1	tim10-1 inh 41.0, tim23-1 inh 50.7 | tim10-1 confirm inactive | tim23-1 confirm 42.0
CSc1ccccc1NC(=O)CN1CCN(Cc2ccccc2)CC1	none
O=C(CN1CCN(c2ccccc2O)CC1)NNC(=O)c1ccc(Cl)cc1	none
O=C(/C=C/c1ccc(Cl)cc1Cl)n1cccn1	TIM10 inh 53, tim10-1 inh 56, tim23-1 inh 66 | tim10-1 confirm 58 | TIM10 conf inactive | tim23-1 confirm 84
O=C(Nc1ccc2c(c1)OCCO2)c1cccc(Br)c1	tim23-1 inh 56, NLRP3 yeast inh 52 | NALP3 confirm 73 | Casp1 ASC ctr 50 | NALP3 retest 51 | tim23-1 confirm 58
COc1ccccc1/C=N/NC(=O)c1nnn(-c2nonc2N)c1-c1ccccc1	none
O=C(NNC(=O)c1ccccc1Cl)c1cc2cc(OC(F)(F)F)ccc2[nH]1	none
C=CCSc1nsc(NC(=O)Nc2ccc(F)cc2)n1	TIM10 inh 66, tim10-1 inh 62, tim23-1 inh 78, NLRP3 yeast inh 56 | NALP3 confirm 78 | Casp1 ASC ctr 79 | NALP3 retest 82 | tim10-1 confirm 74 | TIM10 conf 65 | tim23-1 confirm 78
O=C(/C=C/c1cccc([N+](=O)[O-])c1)NCCSCc1ccccc1Cl	none
O=[N+]([O-])c1ccc(/C=N/N2CCCCC2)cc1	none
COc1ccc(CNC(=S)N/N=C(/C)c2ccccc2)cc1	none
Cn1c(N)c(C(=O)COC(=O)CSc2cccc3cccc(Cl)c23)c(=O)n(C)c1=O	none
Cn1c(=O)c(C(=O)NNC(=O)c2ccccc2Br)c(O)c2ccccc21	tim23-1 inh 51, NLRP3 yeast inh 59 | NALP3 confirm 84 | Casp1 ASC ctr 53 | NALP3 retest 65 | tim23-1 confirm inactive
N#C/C(C(N)=O)=c1/ccc2c(c1)N1C3=C(CCCC3)CC3CCCCC31N=2 (stereo not given)	tim23-1 inh 63, NLRP3 yeast inh 57 | NALP3 confirm inactive | tim23-1 confirm 52
CC(=O)Nc1nc2cc3c(cc2s1)OCCO3	none
CCC(C)(C)C1CCc2[nH]nc(C(=O)NN)c2C1 (stereo not given)	none
